High-throughput results deposited in PubChem BioAssay by National Center for Advancing Translational Sciences (NCATS).
KB-3-1 tox: KB-3-1 parental cell cytotoxicity; hit rate 1.4% among 400,000; KB-3-1 viability, CellTiter-Glo ATP luminescence, 72 h; AID 1347075; Potency, µM (top dose mostly 46.1 µM), hits mostly cytotoxic; also: nearly all actives have a fitted effect of over 60% in size
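Parental KB-3-1 viability, qHTS format: 72 h compound exposure, 37 °C; CellTiter-Glo; media-only wells and DMSO plates as controls; concentration-effect fits on corrected data.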
ELG1 repair inh: blocks ELG1-dependent DNA repair in HEK293T cells; hit rate 2.3% among 330,000; AID 504467; HEK293T ELG1-luciferase reporter, luminescence, 16 h; DNA damage induced by 5-fluorouridine; Potency, µM (highest dose often 46.1 µM), actives largely listed as inhibitors; also: nearly all actives have a fitted effect of over 55% in size
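Step one: seed 2,000 cells per well. Step two: pin-transfer compound or DMSO alongside 5-fluorouridine. Step three: incubate 16 hr, 37 °C, 5% CO2. Step four: add ONE-Glo, wait 30 min, read luminescence.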
SW480 rerep: DNA re-replication induction in SW480 cells. SW480 DNA re-replication, Hoechst DNA content imaging, 48 h. AID 624297. hit rate 1.8% among 340,000. Potency, µM (top dose mostly 46.1 µM), usual class: activators; also: nearly all actives have a fitted effect of over 55% in size
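Compounds, transferred as 23 nL by pin tool, were incubated with cells for 48 hr; DNA content per nucleus was then quantified by Hoechst staining and fluorescence plate imaging.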
MCF10A rerep: induces DNA re-replication in MCF 10a normal breast cells. MCF 10A DNA re-replication, Hoechst nuclear intensity, 48 h. Potency, µM (doses to about 46.1 µM), usual class: activators. hit rate 2.9% among 350,000; also: nearly all actives have a fitted effect of over 50% in size
KB-V1 cytotox: kills drug-selected multidrug resistant KB-V1 cells | Potency, µM (doses to about 46.1 µM), usual class: cytotoxic | KB-V1 MDR cells viability, CellTiter-Glo, 72 h | hit rate 3.4% among 400,000 | AID 1347076; also: nearly all actives have a fitted effect of over 60% in size
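Readout: CellTiter-Glo luminescence, 10 min after addition. Cells: KB-V1 MDR subline, 72 h at 37 degrees C with compound. Analysis: corrected, normalized data fitted to concentration-effect curves.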
A number is an active result; – = inactive; ? = inconclusive; · = not tested or not shown; ! = not confirmed by another sample; [ ] = dose if it differs, or a comment. Most compounds without a hit are left out; they make up all but 8.1% or so of the library. Calls follow the shape of the dose curve; as a rule, active = well fitted curve in the direction sought with a large enough effect; inconclusive = small, poorly fitted or top-dose-only effect, or another doubt; inactive = no such curve, though single readings can be large; an effect the other way counts as inactive or inconclusive.

SMILES | KB-3-1 tox | ELG1 repair inh | SW480 rerep | MCF10A rerep | KB-V1 cytotox
O=Cc1ccc(Sc2nnc(-c3ccccc3)o2)c([N+](=O)[O-])c1 | ? | – | ? | 2.91µM | ?
CCn1c(=O)c([N+](=O)[O-])c(N2CCSCC2)c2ccccc21 | ? | 6.51µM | – | ? | –
CNS(=O)(=O)c1cn(CC(=O)N2CCN(c3ccc(C)cc3C)CC2)cc1S(=O)(=O)NC | – | · | · | · | –
CCOC(=O)C1=C(COC(=O)c2cc(S(=O)(=O)N(C)C)ccc2C)NC(=O)NC1C (stereo not given) | – | – | – | – | 23.1µM
CCOc1ccc(NC(=O)CSc2nnc(-c3ccccc3Cl)n2Cc2ccco2)cc1 | ? | ? | – | – | 21µM
CCOc1ccc(N(Cc2cc3ccc(C)cc3[nH]c2=O)S(=O)(=O)c2ccccc2)cc1 | 16µM | ? | 21µM | 21µM | –
O=C(c1ccncc1)N(Cc1ccccc1)Cc1nc2ccccc2c(=O)[nH]1 | – | – | – | – | –
Cc1sc2ccccc2[n+]1CCCC[n+]1c(C)sc2ccccc21 | – | · | · | · | –
O=C(Nc1ccc(S(=O)(=O)NCCc2ccccc2)cc1)c1ccc(Br)o1 | – | – | – | – | 10µM
CC(C)(C)OC(=O)N1CCC[C@H]1C(=O)Nc1ccc(S(=O)(=O)C(F)F)cc1 | – | – | – | – | ?
O=C(CSc1nnnn1-c1ccccc1)CC(=O)Nc1ccc(Cl)cc1 | ? | 16µM | – | ? | –
O=[N+]([O-])c1ccc(Sc2nccn2Cc2ccccc2)c([N+](=O)[O-])c1 | – | – | ? | 21µM | ?
CCOC(=O)c1cccc(NC(=O)CCS(=O)(=O)c2ccc(Br)s2)c1 | – | – | – | – | –
Cc1ccc(C(=O)OCC(=O)NC(=O)NCc2ccccc2)cc1C | – | – | – | 10.3µM | –
CC(C)OC(=O)/C(=C/c1ccc2c(c1)c1ccccc1n2C)NC(=O)c1ccccc1 | – | 20.6µM | – | ? | ?
Cc1nc(-c2ccc(F)cc2)c(CC(=O)N2CCN(S(=O)(=O)c3ccccc3Br)CC2)s1 | – | – | – | – | ?
CC(=O)NCCc1nc2cc(NC(=O)c3ccccc3C)ccc2n1C | – | ? | – | 0.581µM | ?
Cc1ccc(C)c(NS(=O)(=O)c2cc(C(=O)Nc3ccccc3-c3ccccc3)ccc2C)c1 | ? | ? | – | – | 4.6µM
Oc1ccc(Cl)cc1C1=NNC(c2ccc(Cl)cc2)C1 (stereo not given) | 23µM | ? | ? | 18µM | ?
CC(C)c1ccc(NC(=O)c2ccc3c(c2)CCCN3S(C)(=O)=O)cc1 | – | · | · | · | ?
Cc1ccc(CN2CCc3nc(SCC(=O)Nc4cccc(C)c4C)[nH]c(=O)c3C2)cc1 | – | · | · | · | –
Clc1ccc(OCc2cn3cccnc3n2)c2ncccc12 | – | ? | – | – | –
Cc1ccc2ncc(S(=O)(=O)c3ccccc3)c(N3CCCCC3C)c2c1 (stereo not given) | ? | – | – | – | –
CN(c1cc(Cl)c2c(c1)OCO2)c1cc2c(c3c1ccn3C)C1CCC2C1 (stereo not given) | – | · | · | · | –
Cc1c(C(=O)N(C)Cc2ccc(F)cc2)sc(=O)n1Cc1ccccc1C#N | – | · | · | · | ?
SMILES | KB-3-1 tox | ELG1 repair inh | SW480 rerep | MCF10A rerep | KB-V1 cytotox
Cc1cc(C)c2nc(NNC(=O)c3ccc(S(=O)(=O)N4CCc5ccccc5C4)cc3)sc2c1 | ? | – | 11.6µM | ? | –
CCOc1nc(NC(=O)NS(=O)(=O)Oc2ccccc2)nc(-c2ccccc2)n1 | – | · | · | · | –
CCOc1ccccc1OCCCCCc1c(C)n[nH]c1C | 21µM | – | ? | – | 2.9µM
CCCc1nc2oc3c(NCC(C)O)ncnc3c2c2c1CCCC2 (stereo not given) | – | 23.1µM | – | – | ?
Cc1ccc(S(=O)(=O)N(C)c2ccccc2)cc1 | – | – | – | – | –
COc1ccc(Nc2c3ccccc3nc3ccccc23)cc1 | 6.5µM | ? | 23µM | – | ?
CCOc1cc(/C=C2\N=C(C)OC2=O)cc(Br)c1OCC(=O)OC | – | – | 12µM | 9.2µM | –
Cc1ccc(Cn2nnc3c(=O)[nH]c(C4CCCN(C(=O)Nc5ccc(F)cc5)C4)nc32)cc1 (stereo not given) | – | 16µM | – | – | –
Cn1c(=O)c2c(-c3ccccc3)n3c(c2n(C)c1=O)C(c1ccccc1[N+](=O)[O-])Nc1ccccc1-3 (stereo not given) | – | · | · | · | –
COc1ccc(NC(=O)c2cc3ccccc3oc2=O)c(OC)c1 | – | ? | – | – | –
CCN(CC(=O)NCc1ccc(F)cc1)C(=O)c1ccc2c(c1)OCO2 | – | – | – | – | –
COC(=O)c1cc(OC)c(OC)cc1NC(=O)c1ccc(C)cc1 | – | ? | – | – | 3.3µM
C/C(CC(=O)NC1CCCCCC1)=N\NC(=O)c1cnccn1 | – | – | 0.517µM | – | –
C(=N\NC(=Nc1ccccc1)c1ccccn1)/c1ccccn1 | ? | ? | ? | ? | 16.4µM
OC(CNCC(c1ccc(Cl)cc1Cl)c1c[nH]c2ccccc12)c1ccccc1 (stereo not given) | – | ? | – | ? | 23µM
COc1ccc(Cl)cc1NC(=O)CN(C)C(=O)c1ccc(N2CCCCC2)c([N+](=O)[O-])c1 | 15µM | ? | – | – | ?
CCOc1[nH]n(-c2ccccc2)c(=O)c1C=Nc1ccccc1 | – | ? | ? | 23µM | ?
N#Cc1ccc(-c2ccccc2)nc1SCC(=O)c1cc2ccccc2oc1=O | – | – | ? | 5µM | –
CCC(=O)Nc1ccc(N2CCN(C(=O)c3ccccc3C)CC2)cc1 | – | – | – | – | –
O=C(CSc1nc2ccsc2c(=O)n1Cc1ccccc1Cl)NCc1ccc(Cl)cc1 | – | · | · | · | ?
C[C@@H](C(=O)Nc1ccc2ccccc2c1)[C@H]1C[C@]1(C)[C@H](NP(=O)(c1ccccc1)c1ccccc1)c1ccccc1 | · | ? | 23.1µM | – | ·
COc1ccccc1NC(=O)CSc1nnc(COc2ccc(Cl)cc2)n1Cc1ccco1 | – | ? | – | ? | –
CN(C)S(=O)(=O)c1cccc(NC(=O)CSc2nncn2-c2ccccc2)c1 | ? | ? | – | 0.65µM | –
COc1ccccc1C(=O)NC1(C(F)(F)F)NC(=O)N(CCc2ccccc2)C1=O (stereo not given) | – | · | · | · | ?
COC(=O)c1cc(OC)c(OC)cc1NC(=O)Cn1nnc(-c2ccccc2Cl)n1 | – | ? | 15µM | – | ?
SMILES | KB-3-1 tox | ELG1 repair inh | SW480 rerep | MCF10A rerep | KB-V1 cytotox
O=S(=O)(NC1CCCCC1N1CCCCC1)c1ccccc1 (stereo not given) | – | ? | – | – | –
CCN(CC)c1ccc(N=Cc2cc(Br)ccc2O)cc1 | ? | ? | 10µM | ? | –
COc1ccc(C(=O)COc2ccccc2C(N)=O)cc1 | – | – | – | – | –
O=C(Cc1c(Sc2ccccc2)c2ccccc2n1Cc1ccccc1)NCCO | – | – | – | 20.6µM | –
COc1cccc(CNC(=O)CN(C)S(=O)(=O)c2cccc3cccnc23)c1 | – | – | – | – | –
CCOCCCNC(=O)c1cc(=O)n(Cc2cccc(C)c2)c2ccccc12 | ? | 16µM | ? | ? | 9.2µM
Cc1ccccc1CNc1ncnc2c1ncn2C1OC(CO)C(O)C1O (stereo not given) | · | · | – | – | ·
CC1=[N+](C)c2c(ccc3cccnc23)C1(C)C | 10.3µM | ? | ? | ? | ?
